According to PubChem BioAssay (NCI):
About 83,000 compounds went through this panel and 20% of them were active in at least one assay; those are over-represented in the sample as a whole.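 Results are percent growth after 48 hours of single-concentration exposure. 100 means growth as in untreated cells, lower positive values show inhibition; negative values down to -100 show cell death.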 A number with no mark means an inactive call. Active and inactive are the calls of the source. Rule for the calls: active = growth percent below 10; inactive = the rest.

Each compound was assayed on UACC-257 melanoma (assay: NCI-60 one-dose screen, 48 h (100 = growth as untreated, 0 = no growth, -100 = all killed)). Conditions: 10 µM unless noted.
For `C=CC(=O)Nc1cccc(-c2nc(SC)nc(NCc3ccccc3)c2C#N)c1`, the growth was 64.9%. Work on `COC(=O)c1cccc(NC(=O)c2ccc(-c3cccc(N)c3)o2)c1` yielded a growth of 112%. For `N#Cc1c(-c2ccc(Cl)cc2)nc(N=Nc2c(O)[nH]c3ccc(Cl)cc23)nc1N1CCOCC1`, the growth was 107%. With `N#CN1CCC[C@H]1C(=O)N1CCc2c(-c3[nH]nc4ncccc34)cccc21` the growth was 16.5%.

The compounds below were run on M14 melanoma in the same assay as above. Conditions: 10 µM unless noted.
`Nc1ccc(S(=O)(=O)O)c2ccc(N=Nc3ccc(N=Nc4ccc(S(=O)(=O)O)cc4)c4ccccc34)c(O)c12` showed a growth of 99.8%. `CSc1ccc(-c2n[nH]nc2-c2cc3ccccc3s2)cc1` showed a growth of 16%. `COc1ccc(C(=O)COc2ccc(/C=C3\COc4ccc(OC)cc4C3=O)cc2)cc1` was tested, and the growth was 95%. Work on `COc1cc(C=Nc2oc(-c3ccccc3)c(-c3ccccc3)c2C#N)cc(CN2CCCCC2)c1O` yielded a growth of 109%. `O=C1CC[C@H](c2ccc(O)c3c2C(=O)[C@@H]2O[C@@H]2C3=O)c2cccc(O)c21` showed a growth of 69.6%. `C#CC(F)(F)[C@]1(O)CC[C@H]2[C@@H]3CCC4=CC(=O)CCC4=C3[C@@H](c3ccc(C(C)=O)cc3)C[C@@]21C` was tested, and the growth was 96.6%. `O=C(Cc1ccccc1Nc1c(Cl)cccc1Cl)NN1C(=O)/C(=C/c2ccc(Br)cc2)SC1=S` showed a growth of 103%. Compound `Cc1nn(-c2cc(=O)[nH]c3ccccc23)c(N)c1C#N` has a growth of 106%. With `CCn1c(Cc2ccccc2Nc2c(Cl)cccc2Cl)nnc1SCC(=O)NN1C(=O)/C(=C/c2cc(OC)c(O)c(OC)c2)SC1=S` the growth was 19.5%. `Cc1cc(C)nc(SC2=C(Nc3cc(Cl)ccc3O)C(=O)N(Cc3ccccc3)C2=O)n1` was tested, and the growth was 95.2% [30 µM]. With `CCN(CC)c1ccc(/C=N\NC(=O)/C=C/C=C/c2ccc3c(c2)OCO3)c(O)c1` the growth was 36.4%. For `N#Cc1cnn(-c2nc3c(Cl)cccc3s2)c1N`, the growth was 96.1%. `COc1ccc(S(=O)(=O)N2CC3(COC3)C2)cc1NC(=O)c1[nH]c(C)c2c1CCCCC2=O` was tested, and the growth was 58.1%. `Cn1cc(C(=O)c2nc(-c3c[nH]c4ccc(F)cc34)no2)c2cc(F)ccc21` gave a growth of 97%. `O=C1C=C(OCC=C(Cl)Cl)C(=O)c2ccccc21` showed a growth of 83.3%. `Cc1cc(C)nc(SC2=C(Nc3cccc(Cl)c3)C(=O)N(Cc3ccccc3)C2=O)n1` showed a growth of 74.8% [30 µM]. With `O=c1cc(CSc2nnc(-c3ccc(F)cc3)o2)c2ccc3ccccc3c2o1` the growth was 103%. With `CCCn1c(=O)[nH]c(N)c([C@H]2c3ccccc3Oc3[nH]c(=O)n(CCC)c(=O)c32)c1=O` the growth was 83.8%. `O=C(CCN1C(=O)/C(=C/c2ccc(Cl)cc2)SC1=S)NCCCN1CCOCC1` showed a growth of 103%. `Cc1nc2ccccc2n1C(=O)C[C@@H]1NC(=S)NC1=O` was tested, and the growth was 89.3%. In the case of `O=C(N=Nc1c(O)[nH]c2ccc(Br)cc12)c1cc(-c2ccccc2)on1`, the growth is reported as 104%. Compound `C=C(C)C(=O)Nc1ccc(NC(C)C)cc1` has a growth of 101%. With `CC(O)CN1CC(O)=C(c2nc3ccccc3s2)C1=N` (stereo unspecified) the growth was 114%. `O=c1c2c3c(sc2nc(N/N=C/c2cn(-c4ccccc4)nc2-c2ccc(Cl)cc2)n1Cc1ccccc1)CCCC3` was tested, and the growth was 98.1%. `COc1cccc(-c2nn(C(C)(C)C)cc2-c2ccnc(NCCCNS(=O)(=O)c3ccc(C)cc3)c2)c1` gave a growth of 105%. With `CSc1nc(Nc2cccc(NC(=O)CCl)c2)c(C#N)c(-c2cccc([N+](=O)[O-])c2)n1` the growth was 48.7%. In the case of `CSc1nc(Nc2cccc(NC(=O)/C(C#N)=C/c3c(Cl)cccc3Cl)c2)c(C#N)c(-c2cccc([N+](=O)[O-])c2)n1`, the growth is reported as 22.6%. With `COc1ccc(-c2nc3ccc(-c4nc5ccc(N6CCN(c7ccccc7)CC6)cc5[nH]4)cc3[nH]2)cc1OC` the growth was 1.2% (active). With `COc1ccc(CCNc2nc3c(c(=O)n(Cc4ccc(Br)cc4)c(=O)n3C)n2C)cc1OC` the growth was 101%. For `C=CCSSc1ncnc2c1ncn2C1OC(CO)C(O)C1O` (stereo unspecified), the growth was 15.4%. For `Cc1ccc(NC(=O)C2CCC(CN3CCN(C)CC3)CC2)cc1Nc1nccc(-c2cccnc2)n1` (stereo unspecified), the growth was 98.8%. In the case of `COc1cc(/C=C/c2cc(O)c3cc(C(C)=O)c(=O)oc3c2)cc2c1O[C@]1(C)CC[C@@H](O)C(C)(C)[C@H]1C2`, the growth is reported as -49.4% (active).
